What all share (test): yeast three-hybrid, YBZ-1, SC-Leu-His + 0.5 mM 3-AT, 4 days
Conditions in all cases: tags: N-Gal4 AD-HA kept; label: inside an RPR1-promoter hybrid RNA with tandem MS2 sites; ssRNA

For one test, the target named is PUM1 PUF domain R5-PRL (Homo sapiens, UniProt Q14671 828-1176, C1007P;Q1011L). A digest of the protocol: (§1)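 A centromeric plasmid in strain YBZ-1 co-expressed Pumilio-1 PUF domain libraries, randomized at the three base-contacting residues of each repeat, with matching RNA elements; the strain carries a LexA–MS2 coat fusion and a HIS3 reporter. After four days on SC-Leu (input) or SC-Leu-His + 0.5 mM 3-AT (selection), the repeat regions were PCR-amplified and Illumina-sequenced. The interaction score is the log change in variant frequency from input to selection, using log2 and a pseudocount of 1 where absent.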

Another test concerns the target PUM1 PUF domain R5-RKT (Homo sapiens, UniProt Q14671 828-1176, C1007R;R1008K;Q1011T). In outline: as §1
In the next test the target is PUM1 PUF domain R5-RNC (Homo sapiens, UniProt Q14671 828-1176, C1007R;R1008N;Q1011C). In outline: as §1
The target of the next test is PUM1 PUF domain R2-CYP (Homo sapiens, UniProt Q14671 828-1176, N899C;Q903P). In outline:
as §1

A further test addresses PUM1 PUF domain R2-RRS (Homo sapiens, UniProt Q14671 828-1176, N899R;Y900R;Q903S). A digest of the protocol:
as §1

The target of a further test is PUM1 PUF domain R4-FNQ (Homo sapiens, UniProt Q14671 828-1176, N971F;H972N). In outline: as §1
The target of another test is PUM1 PUF domain R1-RYT (Homo sapiens, UniProt Q14671 828-1176, S863R;R864Y;Q867T). In outline:
as §1

The target in a further test is PUM1 PUF domain R3-VCK (Homo sapiens, UniProt Q14671 828-1176, C935V;R936C;Q939K). A digest of the protocol: as §1
Another test deals with T1, PUM1 PUF domain R6-FRQ (Homo sapiens, UniProt Q14671 828-1176, N1043F;Y1044R).
T1 sequence: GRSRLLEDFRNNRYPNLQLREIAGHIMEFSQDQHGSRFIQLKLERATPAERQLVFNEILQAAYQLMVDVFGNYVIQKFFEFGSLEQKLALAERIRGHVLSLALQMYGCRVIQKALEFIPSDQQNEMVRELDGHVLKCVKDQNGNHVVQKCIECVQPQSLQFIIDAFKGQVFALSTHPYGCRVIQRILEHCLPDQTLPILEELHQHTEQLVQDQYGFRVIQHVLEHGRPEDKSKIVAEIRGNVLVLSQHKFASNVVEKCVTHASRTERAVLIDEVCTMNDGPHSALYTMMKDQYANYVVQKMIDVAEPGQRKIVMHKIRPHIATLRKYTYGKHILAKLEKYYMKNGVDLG
A digest of the protocol: as §1

For the next test, the target named is T2, PUM1 PUF domain R6-RFI (Homo sapiens, UniProt Q14671 828-1176, N1043R;Y1044F;Q1047I).
T2 sequence: T1 sequence with F216R, R217F, Q220I
In outline: as §1

A further test concerns the target T3, PUM1 PUF domain R6-GYM (Homo sapiens, UniProt Q14671 828-1176, N1043G;Q1047M).
T3 sequence: T1 sequence with F216G, R217Y, Q220M
In outline: as §1

The target in a further test is PUM1 PUF domain R5-MYW (Homo sapiens, UniProt Q14671 828-1176, C1007M;R1008Y;Q1011W). A digest of the protocol:
as §1

In a further test the target is PUM1 PUF domain R5-SNN (Homo sapiens, UniProt Q14671 828-1176, C1007S;R1008N;Q1011N). A digest of the protocol: as §1
The target in the next test is PUM1 PUF domain R4-SHF (Homo sapiens, UniProt Q14671 828-1176, N971S;Q975F). In outline:
as §1

The target of a further test is PUM1 PUF domain R3-RSY (Homo sapiens, UniProt Q14671 828-1176, C935R;R936S;Q939Y). A digest of the protocol:
as §1

The target in another test is PUM1 PUF domain R3-RAL (Homo sapiens, UniProt Q14671 828-1176, C935R;R936A;Q939L). A digest of the protocol: as §1
In another test the target is PUM1 PUF domain R7-RRD (Homo sapiens, UniProt Q14671 828-1176, S1079R;N1080R;E1083D). In outline:
as §1

Another test addresses PUM1 PUF domain R7-GTS (Homo sapiens, UniProt Q14671 828-1176, S1079G;N1080T;E1083S). In outline: as §1
A further test deals with PUM1 PUF domain R2-RRM (Homo sapiens, UniProt Q14671 828-1176, N899R;Y900R;Q903M). A digest of the protocol:
as §1

The target of the next test is PUM1 PUF domain R2-DFE (Homo sapiens, UniProt Q14671 828-1176, N899D;Y900F;Q903E). A digest of the protocol: as §1

From article PMC8384837, “Expanding the binding specificity for RNA recognition by a PUF domain” come the findings set out here.

Residue numbers refer to the chain shown, from its start.

On to “GGCUAGAACUAGUGGAUCCCCCGGCGCCCGGCGGCUCGAGCCCGGGUAAGUGUCAAUAGUCUGCAUGCCGCCGGGCGCCAUGCCUGCAGGUCGACUCUAGAAAACAUG”, for which the binding signal is 0.34 log2 enrichment (interaction score) in the test with PUM1 PUF domain R5-PRL, 2.84 log2 enrichment (interaction score) with PUM1 PUF domain R5-RKT and 3.93 log2 enrichment (interaction score) with PUM1 PUF domain R5-RNC.
On to “GGCUAGAACUAGUGGAUCCCCCGGCGCCCGGCGGCUCGAGCCCGGGUAAGUGUAAAAAGUCUGCAUGCCGCCGGGCGCCAUGCCUGCAGGUCGACUCUAGAAAACAUG”, for which the binding signal is 5.81 log2 enrichment (interaction score) in the test with PUM1 PUF domain R2-CYP and 1.22 log2 enrichment (interaction score) in the test with PUM1 PUF domain R2-RRS.
As for “GGCUAGAACUAGUGGAUCCCCCGGCGCCCGGCGGCUCGAGCCCGGGUAAGUGUAUAUAGUCUGCAUGCCGCCGGGCGCCAUGCCUGCAGGUCGACUCUAGAAAACAUG”, in the test with PUM1 PUF domain R4-FNQ, the binding signal was 4.16 log2 enrichment (interaction score).
“GGCUAGAACUAGUGGAUCCCCCGGCGCCCGGCGGCUCGAGCCCGGGUAAGUGUAAAUGGUCUGCAUGCCGCCGGGCGCCAUGCCUGCAGGUCGACUCUAGAAAACAUG”: the binding signal with PUM1 PUF domain R1-RYT was 0.45 log2 enrichment (interaction score).
Still for that read-out and setting: as for “GGCUAGAACUAGUGGAUCCCCCGGCGCCCGGCGGCUCGAGCCCGGGUAAGUGUAAAUCGUCUGCAUGCCGCCGGGCGCCAUGCCUGCAGGUCGACUCUAGAAAACAUG”, the figure is 5.12 log2 enrichment (interaction score).
Regarding “GGCUAGAACUAGUGGAUCCCCCGGCGCCCGGCGGCUCGAGCCCGGGUAAGUGUAAGUAGUCUGCAUGCCGCCGGGCGCCAUGCCUGCAGGUCGACUCUAGAAAACAUG”, the binding signal in the test with PUM1 PUF domain R3-VCK is 1.58 log2 enrichment (interaction score).
“GGCUAGAACUAGUGGAUCCCCCGGCGCCCGGCGGCUCGAGCCCGGGUAAGUGUAAAUAGUCUGCAUGCCGCCGGGCGCCAUGCCUGCAGGUCGACUCUAGAAAACAUG”: the binding signal with PUM1 PUF domain R6-FRQ was 2.83 log2 enrichment (interaction score); in the test with PUM1 PUF domain R5-PRL, 3.53 log2 enrichment (interaction score); in the test with PUM1 PUF domain R6-RFI it was 2.68 log2 enrichment (interaction score); with PUM1 PUF domain R5-RNC, 1.15 log2 enrichment (interaction score); with PUM1 PUF domain R6-GYM it was 3.33 log2 enrichment (interaction score).
Consider “GGCUAGAACUAGUGGAUCCCCCGGCGCCCGGCGGCUCGAGCCCGGGUAAGUGUUAAUAGUCUGCAUGCCGCCGGGCGCCAUGCCUGCAGGUCGACUCUAGAAAACAUG”, for which the results for the binding signal with PUM1 PUF domain R5-MYW, with PUM1 PUF domain R5-PRL and in the test with PUM1 PUF domain R5-SNN were 3.48 log2 enrichment (interaction score), 4.51 log2 enrichment (interaction score) and 4.07 log2 enrichment (interaction score), respectively.
Turning to “GGCUAGAACUAGUGGAUCCCCCGGCGCCCGGCGGCUCGAGCCCGGGUAAGUGUACAUAGUCUGCAUGCCGCCGGGCGCCAUGCCUGCAGGUCGACUCUAGAAAACAUG”, in the test with PUM1 PUF domain R4-SHF, the binding signal was 5.41 log2 enrichment (interaction score).
In the case of “GGCUAGAACUAGUGGAUCCCCCGGCGCCCGGCGGCUCGAGCCCGGGUAAGUGUAAUUAGUCUGCAUGCCGCCGGGCGCCAUGCCUGCAGGUCGACUCUAGAAAACAUG”, the binding signal was 2.82 log2 enrichment (interaction score) with PUM1 PUF domain R3-RSY, 3.32 log2 enrichment (interaction score) with PUM1 PUF domain R3-RAL and 2.57 log2 enrichment (interaction score) with PUM1 PUF domain R3-VCK.
Consider “GGCUAGAACUAGUGGAUCCCCCGGCGCCCGGCGGCUCGAGCCCGGGUAAGUUUAAAUAGUCUGCAUGCCGCCGGGCGCCAUGCCUGCAGGUCGACUCUAGAAAACAUG”, for which the binding signal is 4.81 log2 enrichment (interaction score) with PUM1 PUF domain R7-RRD and 2.61 log2 enrichment (interaction score) in the test with PUM1 PUF domain R7-GTS.
“GGCUAGAACUAGUGGAUCCCCCGGCGCCCGGCGGCUCGAGCCCGGGUAAGUCUAAAUAGUCUGCAUGCCGCCGGGCGCCAUGCCUGCAGGUCGACUCUAGAAAACAUG”: the binding signal in the test with PUM1 PUF domain R7-RRD was 2.84 log2 enrichment (interaction score).
As to “GGCUAGAACUAGUGGAUCCCCCGGCGCCCGGCGGCUCGAGCCCGGGUAAGUGUAAAGAGUCUGCAUGCCGCCGGGCGCCAUGCCUGCAGGUCGACUCUAGAAAACAUG”, the binding signal with PUM1 PUF domain R2-RRM is 2.71 log2 enrichment (interaction score); with PUM1 PUF domain R2-DFE, 7.89 log2 enrichment (interaction score); with PUM1 PUF domain R2-CYP, 2.3 log2 enrichment (interaction score); with PUM1 PUF domain R2-RRS, 2.87 log2 enrichment (interaction score).
